About 1,100 (0.31%) of roughly 360,000 compounds were called active. Only a selection was taken, and actives are over-represented in it overall. Values without a mark were called inactive. Rule as the data show it: active = activity change below about -80%; inconclusive = mostly about -51% to -80%; inactive = weaker than that.
molecular target: RAC-alpha serine/threonine-protein kinase (Homo sapiens) (UniProt P31749); test: HTS Assay for Inhibitors of Akt Phophorylation: Primary Screen; settings: Neuro2A IGF-stimulated pAkt S473 HTRF, 20 min; at 50 µM, hits give low values
Outline: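 Single-point screen (50 µM final compound) in Neuro2A cells stimulated 20 min with 6 nM IGF at 37 deg C. After lysis, Ser473-phosphorylated Akt read by HTRF (ex 330 nm, em 615/665 nm) as the 665/615 ratio.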
% is scaled to controls: 0 for no effect and ±100 for the full control effect.

SMILES	activity change
COc1cc2ccccc2cc1C(=O)Nc1ccccc1C	inactive
Cc1ccc(S(=O)(=O)N2[C@@H](Cc3ccccc3)CO[C@H]2CC(=O)OCc2ccccc2)cc1	inactive
Nc1ccc(N=Nc2ccccc2Cl)c(N)n1	inactive
CCCCCn1nnnc1-c1nc2cc3ccccc3cc2[nH]c1=O	inactive
COc1ccc(C(=O)NC2CCN(C(=O)Nc3ccc(F)cc3)CC2)cc1	inactive
CS(=O)(=O)N(CC(=O)N1CCc2ccccc2C1)c1ccc(Br)cc1	inactive
Cc1cccc(N(C(=O)c2csnn2)C(C(=O)NCc2ccccc2)c2ccncc2)c1 (stereo not given)	inactive
COc1c(Br)cc2c(C)c(C(=O)N3CCOCC3)oc2c1Br	-114% (active)
CCOc1ccc(N(CC(=O)OC)S(=O)(=O)c2c(C)noc2C)cc1	inactive
Cc1ccc2nc(Nc3ncc4c(n3)CC(C)(C)CC4=O)nc(C)c2c1	inactive
CC(=O)Nc1ccc(S(=O)(=O)N(C)CC(=O)NCCC2=CCCCC2)cc1	inactive
CC(CN1CCCCC1)OC(=O)c1ccccc1Cl (stereo not given)	-96.5% (active)
CCCCCc1c(-c2ccc(OC)c(OC)c2)ncn1CCc1ccccc1OC	inactive
CCOC(=O)C1CCN(C(=O)C2CCN(S(=O)(=O)c3c(C)noc3C)CC2)CC1	inactive
CC(C)c1nc(SCC(=O)Nc2cccc(C(=O)O)c2)c2c3c(sc2n1)CCCC3	inactive
CCN(CC)C(=O)CSc1ncnc2c1cnn2-c1ccccc1	-110% (active)
COC(=O)c1nc(NC(=O)c2ccc(Cl)cc2)n[nH]1	inactive
Cc1ccc(F)cc1NC(=O)CSCc1c(C)noc1C	inactive
COC(=O)[C@@]12C[C@@H](CC(=O)NCc3cccc(C(F)(F)F)c3)C(=O)N(Cc3ccco3)C1=CCC(C)(C)C2	inactive
Cc1cccc(C2C3=C(CCCC3=O)N=C3c4ccccc4C(=O)C32)c1 (stereo not given)	inactive

SMILES	activity change
COC(=O)[C@@]12C[C@@H](CC(=O)NCCCCc3ccccc3)C(=O)N(Cc3ccccc3)C1=CCC(C)(C)C2	inactive
Cc1ccc(N(Cc2ccccc2O)C(=O)c2ccccc2F)cc1	inactive
Cc1cccc(NC(=O)COC(=O)CCc2ccccc2)c1C	inactive
Cc1ccc2c(c1)N(C(=O)CCC(=O)N1CCc3ccccc3C1)CCO2	-105% (active)
N#Cc1nc(Cc2cccc3ccccc23)oc1NCc1ccc2c(c1)OCO2	-4.85%
COc1ccccc1P(=O)(c1ccccc1)c1ccccc1NC(C)=O (stereo not given)	inactive
COCCN1C(=O)c2oc3c(C)cc(C)cc3c(=O)c2C1c1cccc(O)c1 (stereo not given)	-117% (active)
CC(NC(=O)C(=O)Nc1nccs1)c1ccccc1 (stereo not given)	inactive
O=C(CN1C(=O)NC2(CCCCCC2)C1=O)NC1CC1	inactive
CCOC(=O)C1C(C)C(C(C)(C)C)N(S(=O)(=O)c2ccc(C)cc2)C1c1ccccc1 (stereo not given)	inactive
CCC(C(=O)NCc1ccccc1)n1c(Cc2cc(F)cc(F)c2)nc2ccccc21 (stereo not given)	inactive
Cn1cnc(S(=O)(=O)N2C[C@@H](O)COC[C@@H]3O[C@H](CC(=O)NC4CCC4)CC[C@H]32)c1	inactive
CN(C(=O)C1CCN(c2ncnc3c2nc2n3CCCCC2)CC1)C1CCCCC1	inactive
CC(C)(C)NC(=O)C(CCc1ccccc1)n1c(=O)c(-c2ccccc2)nc2ccccc21 (stereo not given)	inactive
S=C(NCCC1=CCCCC1)Nc1ccccc1	-117% (active)
O=C(c1ccc2c(c1)N(Cc1ccc(F)cc1)C(=O)c1ccccc1S2(=O)=O)N1CCN(c2ccccn2)CC1	inactive
O=C(NC1CCCCC1)C(c1cc2ccccc2o1)n1c(=O)c(-c2ccco2)nc2ccccc21 (stereo not given)	inactive
CC(=O)OCc1cc2cc(C)ccc2[nH]c1=O	-102% (active)
CCN(C(=O)COC(=O)c1cc(NS(=O)(=O)c2ccc(Cl)c([N+](=O)[O-])c2)ccc1O)C1CCCCC1	inactive
COc1cc(OC)cc(/C(N)=N/O)c1	inactive
